Experimental data reported in article PMC13494018.
Values without a mark were called inactive. No rule for the calls is given here.

Molecular target: CD276, Q5ZPR3
Sequence (Q5ZPR3 whole entry): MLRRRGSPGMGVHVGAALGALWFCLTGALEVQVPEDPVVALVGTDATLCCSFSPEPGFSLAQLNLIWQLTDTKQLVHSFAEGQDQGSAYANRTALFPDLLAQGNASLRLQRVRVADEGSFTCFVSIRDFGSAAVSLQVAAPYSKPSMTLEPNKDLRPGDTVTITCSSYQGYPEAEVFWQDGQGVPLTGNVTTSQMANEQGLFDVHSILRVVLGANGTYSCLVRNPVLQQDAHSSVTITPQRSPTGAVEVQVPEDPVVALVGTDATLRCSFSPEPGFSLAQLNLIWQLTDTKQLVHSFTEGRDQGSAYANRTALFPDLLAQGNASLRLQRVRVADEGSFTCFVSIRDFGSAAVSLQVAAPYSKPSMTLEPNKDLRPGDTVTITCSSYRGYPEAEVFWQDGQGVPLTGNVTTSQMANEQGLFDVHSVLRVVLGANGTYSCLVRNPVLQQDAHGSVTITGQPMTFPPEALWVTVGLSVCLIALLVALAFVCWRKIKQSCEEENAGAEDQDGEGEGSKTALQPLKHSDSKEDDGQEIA

Binder	binding in a display sort
design_391_ca6baf5d-2451-47ba-bffc-fc886679966a_2026_dldesign_0_cycle1_af2pred (protein) AAKEALEKAKEKAEEIKAIADDVAKKAAAGTITPEEVAAALAKAIELAKEASEYLKEVPEAEAEEIAREVNAAMAKLNKAAVKALA	not found
design_391_ca6baf5d-2451-47ba-bffc-fc886679966a_968_dldesign_0_cycle1_af2pred (protein) AAAQQQLRDQARKLLEQAAKRAKEAGNEEAAKEAKEAAKLLKEGGSLGEAAVEASRAHAAAVRFGDEETAALAQAALKLLSQAA	not found
design_391_ca6baf5d-2451-47ba-bffc-fc886679966a_1932_dldesign_0_cycle1_af2pred (protein) AQANAELTLRTLEAAGRAALALARASDAETAARILDAFRKTSAVLIESGAAAGPEAAKKVKELADKYLAELEAIVAAKAAEAA	not found
design_391_ca6baf5d-2451-47ba-bffc-fc886679966a_2408_dldesign_0_cycle1_af2pred (protein) SAAAVAAALAAAEASVKTAERFAEEAEKAVDDPERATRLGESARQNIEVALALADDAAATDPAAAPKAAEIKKRAEEVRKRIEEVLKK	not found
design_486_d4f32670-1303-4d79-8413-1b14cb3eff50_34_dldesign_0_cycle1_af2pred (protein) AAEKAIKVLEEAKKEAAKDPGDGKAAIEAIEKAIEAVKANPNNAGIGQAMVILAEAAAKASPKTRAVLSKAIAELSQVAI	not found
design_486_d4f32670-1303-4d79-8413-1b14cb3eff50_4_dldesign_0_cycle1_af2pred (protein) REEKVEEARRLAQRALNAASKAVVGITSGSLSPEEIQALIDEATEALERAKELAPYATPAVREAIELAEALLQQAKEL	not found
design_391_ca6baf5d-2451-47ba-bffc-fc886679966a_1313_dldesign_0_cycle1_af2pred (protein) MEEARRRAEELLRRVRELAARAAKAAAAGDVAEAQRLLAEALEALAELSRLGREVGPEGRELVREGNRAVAAAARAALAAARAA	not found
design_486_d4f32670-1303-4d79-8413-1b14cb3eff50_194_dldesign_0_cycle1_af2pred (protein) GVEEAYDVAKALAEQAIKANAADPEAKKKAEEALKKAEEAYKNAPKIDPAEAAYKIMKEAAKAAKQYLAAVAK	not found
design_391_ca6baf5d-2451-47ba-bffc-fc886679966a_926_dldesign_0_cycle1_af2pred (protein) AEAAAQKALATAMAKALKKRGEELLKEAKTASAEEAKKLLDNFVKLGEVLAAGAPPEVGAEVKAATEKYSAEMQAVIDAKAA	not found
design_391_ca6baf5d-2451-47ba-bffc-fc886679966a_1789_dldesign_0_cycle1_af2pred (protein) DALAQAIAQIKEMGDIALALAQDALANPAIAAGAIRAAQSLVKHMLALGKAAGPEAAAVAEKEAAKVNAAIAQAKAA	not found
design_391_ca6baf5d-2451-47ba-bffc-fc886679966a_1195_dldesign_0_cycle1_af2pred (protein) SLYDEALKYAMQAANLGYEADPELAKKLRQAAIALAQGKIDEAIALLKEAKELAKKYPEKEPEIKELIDKAIELANKIK	not found
design_391_ca6baf5d-2451-47ba-bffc-fc886679966a_1483_dldesign_0_cycle1_af2pred (protein) SEAAAKEKKAIEAIKKAAADAEAMLQSLIAAGMPAANARAVVTTMTTAARTAAKEAGTEAAKKAAKEAIAKIEAAGKAAEAQLAAQAA	not found
design_391_ca6baf5d-2451-47ba-bffc-fc886679966a_1193_dldesign_0_cycle1_af2pred (protein) AAARQAALLAQAEALRAQAVALADGTAEEQQALLQQIVDLAQAHPDMSPETWAALNAALAAASSAYIRAARA	not found
design_391_ca6baf5d-2451-47ba-bffc-fc886679966a_1188_dldesign_0_cycle1_af2pred (protein) AAAEEIAARNGEALARQAAAASPEDAAAIAENALQMARASPLFAPAARKAVEAAAETIAKEDPERGEALLREGLAAVEAIEA	not found
design_391_ca6baf5d-2451-47ba-bffc-fc886679966a_2271_dldesign_0_cycle1_af2pred (protein) AAAEKEKEAEAKELFEKARKLAAEAAKLAVKAVGLSEEAYQLANEALQYAIEALEIVSAGEDLEKAKELLEKAQEKLKKATELVKKL	not found
design_391_ca6baf5d-2451-47ba-bffc-fc886679966a_1760_dldesign_0_cycle1_af2pred (protein) KEETQRVMVEATRVINRVAALVIAHPELTEAAALIQQALALLEQAKELLEAGEEEKALELAKQALELAKKALEIAESAL	not found
design_391_ca6baf5d-2451-47ba-bffc-fc886679966a_1141_dldesign_0_cycle1_af2pred (protein) APAAATARAVGKRAQAAAKKLAKAGTKEVAKEAKKLAEKAKELEKEAIANAADTAVSGAKILEILKLLDEANKLLKKY	not found
design_391_ca6baf5d-2451-47ba-bffc-fc886679966a_1257_dldesign_0_cycle1_af2pred (protein) SAAAAAAARAAKAAADAEQLKALGDAAIAQLAADPSMAPQARAVAAMARAAAEGYAADPATAAAAEAARATAERVAAAAAAAA	not found
design_391_ca6baf5d-2451-47ba-bffc-fc886679966a_2389_dldesign_0_cycle1_af2pred (protein) GKEEEAKEAVERARELAKKMIEEAEKAAKEDLGKAIEVLKKGNEELLELAEEAEELDPEAGEEIRELATQAISEAVKKMVAIQLAK	not found

Binder	binding in a display sort
design_391_ca6baf5d-2451-47ba-bffc-fc886679966a_1764_dldesign_0_cycle1_af2pred (protein) DPLEEALKEFEEALKLARELAEAVAALNPEEGERAREAIKEAEKRAKEALKLSPEEAAKAIREIRNELMRRVMREGARALAAA	not found
design_486_d4f32670-1303-4d79-8413-1b14cb3eff50_66_dldesign_0_cycle1_af2pred (protein) AEAEAAAEAAAAAARAAAAAGDFATAVAITTTFAAANPALAWRVANAALAAFSQAARDPATAAAANAAMAAVVDTLRALSS	not found
design_391_ca6baf5d-2451-47ba-bffc-fc886679966a_1281_dldesign_0_cycle1_af2pred (protein) AAQEVQERAREVAARAEALAAAAAADPAAARLARSAAHFARLAAELAPTDLPLAQQALEVAESLLAEAEALLAARRA	not found
design_486_d4f32670-1303-4d79-8413-1b14cb3eff50_135_dldesign_0_cycle1_af2pred (protein) EREEEVERRREEVVRAAELVAAIARAVGDEETARLAEEAKRLAEEGGEEGVERARELVREAMVRIAKRLAEKS	not found
design_486_d4f32670-1303-4d79-8413-1b14cb3eff50_30_dldesign_0_cycle1_af2pred (protein) AAAARAKAGVYTGEGFEKVREGERLRREGDPRAVEEYEEAAKLFEKAAEYYAQVNPGAAAGVAAMAKQVRERAEEYREEL	not found
design_391_ca6baf5d-2451-47ba-bffc-fc886679966a_2338_dldesign_0_cycle1_af2pred (protein) AEAAKQAALNTAGILAATVGAEAAAAAGLEAITVYGASIGDVLKATTTIASATSPQARANATRAVALISRALIAS	not found
design_391_ca6baf5d-2451-47ba-bffc-fc886679966a_2108_dldesign_0_cycle1_af2pred (protein) TAAAALAAAKAALATAKAAGLPARYLEMAEAALAVATSAAASGDPAHQKAALAFSSAVLAAIEAEAAKRA	not found
design_391_ca6baf5d-2451-47ba-bffc-fc886679966a_1909_dldesign_0_cycle1_af2pred (protein) VGLAKAAELAVESAKQAVEQAEALAKAGKDPKQALALTDQAKLAADTAKAIAKQVEKEDPEKGKKLKEEAEKVKKKAEEVEKKIK	not found
design_391_ca6baf5d-2451-47ba-bffc-fc886679966a_888_dldesign_0_cycle1_af2pred (protein) AAAAAAAAAAAAAAAAALARAEELAAAASPEVRALIEAHGIAGRIMFMYTLGARAAAADPARGAELLADARALLAAAQAASRAA	not found
design_391_ca6baf5d-2451-47ba-bffc-fc886679966a_2349_dldesign_0_cycle1_af2pred (protein) NQAKLAEVFARAQEVIKRREEVRKRAEELSEEKREKVLKLLEESTKYLQEAFRAIAKGDAENAKKYVDKAEKLVEEAEKA	not found
design_391_ca6baf5d-2451-47ba-bffc-fc886679966a_1527_dldesign_0_cycle1_af2pred (protein) AEERAEEVRRRAEELRARALALIAEDPGAGMAYAVEAARELSEYGRAHPEVAEAAGEAANDVLSAASRAAMAVYAA	not found
design_391_ca6baf5d-2451-47ba-bffc-fc886679966a_707_dldesign_0_cycle1_af2pred (protein) AEEEERERRAEEVRRWAEERAAQARALAAQDPQAGLALALEAMEELRELRERDPAVAEAAREGEQLMAEIAAQAAKAATA	not found
design_391_ca6baf5d-2451-47ba-bffc-fc886679966a_1360_dldesign_0_cycle1_af2pred (protein) DYTERAKAALKSAIENMAKAAIEAAKEDAEKGKEKLKQLKELSEQMIAIAASLDPALAKEIKAYAEEQIKKVEEAIKKAK	not found
design_391_ca6baf5d-2451-47ba-bffc-fc886679966a_2255_dldesign_0_cycle1_af2pred (protein) DPLLAAARAVAAAALAAVRDGAARGAEAAEQALTFALNLLAAQARRAERELAGDPALRARVLAILDAARAEVRALGEALIAAAR	not found
design_391_ca6baf5d-2451-47ba-bffc-fc886679966a_1601_dldesign_0_cycle1_af2pred (protein) STLQELVDAAKEALAAAGELYRLDPERGEALRKQVWALLIAGLRDPATAAADKAKIEALKAEAEALVAELK	not found
design_391_ca6baf5d-2451-47ba-bffc-fc886679966a_294_dldesign_0_cycle1_af2pred (protein) AAEEAAEKAVEEAEKALEKAKAHLAKYPDSLAAKAAVALAKTMLAAAKEVAEEGNLEELERTLESVRKATEEMDKLLAADEAAAA	not found
design_391_ca6baf5d-2451-47ba-bffc-fc886679966a_866_dldesign_0_cycle1_af2pred (protein) SMEEEKKKEAEKKAQSYLKSVEVWATATISAIAQGVVGAQMLANLKKKSEEAIKKLKELGTEEGKKAAEKVKAYLAKAEAAA	not found
design_486_d4f32670-1303-4d79-8413-1b14cb3eff50_103_dldesign_0_cycle1_af2pred (protein) AEAEEFAEKAKEKAKEAVKVYAKDPEAGAAKLNALQAEAARKAIADPRYNPALAAVVEEALKANEVAKAA	not found
design_391_ca6baf5d-2451-47ba-bffc-fc886679966a_1034_dldesign_0_cycle1_af2pred (protein) ADAAAQALSQAFELAAQALTKTGSDEANAALQAVTRAMADPAKLPEAIAAAKKAAAAYPEVKALMDQAIKELEKAAELAKAA	not found
